Results on 2 compounds are retold here after PubChem BioAssay AID743314 (Broad Institute, 2014).

SMILES strings stand for the structures. Potency and affinity values are given separately. Inconclusive results are not listed. Where a call stands in place of a potency, no number is given. The source made the active and inactive calls.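 Rule for the calls: active = fitted half-maximal concentration no higher than twice the top tested dose, in every repeat run; inconclusive = repeat runs disagree, poor fit, or flat partial inhibition; inactive = the rest.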

The target of this assay is Endoplasmic reticulum aminopeptidase 1 (Homo sapiens) (UniProt Q9NZ08). The experiment in a line: ERAP1 aminopeptidase inhibitors, dose response, biochemical, cherry-pick, set 2, plate reader (AID 743314).
Sequence of Endoplasmic reticulum aminopeptidase 1 (Homo sapiens) (Q9NZ08 whole entry, looked up): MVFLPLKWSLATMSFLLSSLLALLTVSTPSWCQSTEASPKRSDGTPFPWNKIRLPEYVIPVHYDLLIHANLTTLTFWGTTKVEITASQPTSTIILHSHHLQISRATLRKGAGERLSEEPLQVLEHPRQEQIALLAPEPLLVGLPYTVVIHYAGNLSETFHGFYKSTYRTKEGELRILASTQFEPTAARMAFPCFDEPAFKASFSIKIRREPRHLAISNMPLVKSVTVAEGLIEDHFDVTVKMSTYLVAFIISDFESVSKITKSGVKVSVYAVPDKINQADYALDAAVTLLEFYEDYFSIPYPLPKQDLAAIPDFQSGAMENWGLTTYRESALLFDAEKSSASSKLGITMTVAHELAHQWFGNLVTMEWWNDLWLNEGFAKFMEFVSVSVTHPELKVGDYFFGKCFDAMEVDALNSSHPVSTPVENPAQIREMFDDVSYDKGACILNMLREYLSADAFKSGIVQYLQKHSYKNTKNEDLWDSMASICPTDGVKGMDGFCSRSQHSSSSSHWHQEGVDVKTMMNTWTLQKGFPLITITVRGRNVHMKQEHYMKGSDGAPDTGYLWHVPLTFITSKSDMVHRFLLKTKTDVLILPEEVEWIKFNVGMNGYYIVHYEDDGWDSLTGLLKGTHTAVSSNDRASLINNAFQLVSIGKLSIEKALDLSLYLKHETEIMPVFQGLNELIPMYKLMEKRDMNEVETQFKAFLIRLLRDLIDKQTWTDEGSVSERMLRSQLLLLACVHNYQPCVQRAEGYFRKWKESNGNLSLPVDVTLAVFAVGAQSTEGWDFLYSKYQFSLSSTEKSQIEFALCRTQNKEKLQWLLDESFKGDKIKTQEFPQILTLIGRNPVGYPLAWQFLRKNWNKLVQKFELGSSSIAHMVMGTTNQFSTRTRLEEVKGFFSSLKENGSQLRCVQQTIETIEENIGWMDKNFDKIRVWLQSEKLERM

Consider `Cc1cc(=O)oc2cc(OCC(=O)N3CCN(C(C)c4ccccc4)CC3)c(Cl)cc12` (configuration not stated), for which the compound was called inactive.

Regarding `Cc1cc(OCC(=O)NC(Cc2ccc(Cl)cc2)C(=O)O)c2c3c(c(=O)oc2c1)CCCC3` (configuration not stated), the outcome was inactive.
